Structures are written as SMILES.

Regarding `COc1cc(C=NNc2ncnc3c2cnn3-c2ccccc2)ccc1O` [GW513184X], the Kinases covered entry with AurkA is given as “AurkA”.

As for `COc1cc(-c2cncc(-c3cnn(C4CCNCC4)c3)c2)cc(OC)c1OC` [K05908], the Kinases covered entry in the experiment on BMPR1A is “BMPR1A”; in the experiment on BMPR1B, “BMPR1B”.

For `CC(C)N1CC(=O)N(C)c2cnc(Nc3cccc(S(=O)(=O)CCN4CCOCC4)c3)nc21` [BI00009348], in the experiment with BMPR2, the Kinases covered entry was “BMPR2”.

For the compound `C=CC(=O)Nc1cc(-n2c(=O)ccc3cnc4ccc(-c5ccc(NS(C)(=O)=O)cc5)cc4c32)ccc1C` [BMX-IN-1], the figures for the Kinases covered result in the experiment on BMX and in the experiment with BTK were “BMX” and “BTK”, respectively.

As for `COc1ccc2[nH]c3c4[nH]c5ccc(OC)cc5c4c4c(c3c2c1)C(=O)NC4=O` [GW296115X], the Kinases covered result with BRSK1 is “BRSK1”; in the experiment on BRSK2, “BRSK2”.

For the compound `COc1cc2ncnc(Nc3ccc(F)c(Cl)c3)c2cc1O[C@H]1CC[C@H](N)CC1` [BIBW3133BS], the Kinases covered entry in the experiment on BUB1 is “BUB1”.

In the case of `C#Cc1cccc(Nc2ncnc3cc(OC)c(OC4CCN(C)CC4)cc23)c1` [BI00007366], in the experiment on BUB1, the Kinases covered entry is “BUB1”.

As for `CN(C)C/C=C/C(=O)Nc1ccc(C(=O)N2CCC[C@@H](Nc3ncc(Cl)c(-c4c[nH]c5ccccc45)n3)C2)cc1` [THZ531], the Kinases covered result is listed as “CDK12” with CDK12 and “CDK13” in the experiment on CDK13.

Turning to `COC[C@@H](C)N[C@H]1CC[C@H](Nc2cc(-c3cccc(NCC4(C#N)CCOCC4)n3)c(Cl)cn2)CC1` [NVP-2], the results for the Kinases covered entry in the experiment on CDK13 and in the experiment with CDK9 were “CDK13” and “CDK9”, respectively.

Turning to `Cn1cc(-c2ccc(-c3cncc(Cl)c3N3CCC4(CCNC4=O)CC3)cc2)cn1` [CCT251545], the figures for the Kinases covered result in the experiment with CDK19 and in the experiment with CDK8 were “CDK19” and “CDK8”, respectively.

Take `Cn1ncc2cc(-c3cnc(N)c(Cl)c3N3CCC4(CCNC4=O)CC3)ccc21` [CCT251921]: the Kinases covered entry in the experiment with CDK19 is “CDK19”; in the experiment on CDK8, “CDK8”.

Take `CC(C)COC(=O)c1ccc2c(c1)/C(=C/Nc1ccc(S(N)(=O)=O)cc1)C(=O)N2` [GW416981X]: the Kinases covered result with CDK3 was “CDK3”.

Turning to `CCC(NN(C)C)=C1C(=O)Nc2ccc(C(C)=O)cc21` [BI00036838], the Kinases covered result in the experiment with CDK7 is on record as “CDK7”.

On to `CN(C)C/C=C/C(=O)Nc1ccc(C(=O)Nc2cccc(Nc3ncc(Cl)c(-c4c[nH]c5ccccc45)n3)c2)cc1` [THZ1], for which, in the experiment on CDK7, the Kinases covered result was “CDK7”.
